Bioassay records: PubChem BioAssay, National Center for Advancing Translational Sciences (NCATS)
LmPK inh: LmPK (Leishmania mexicana) enzyme inhibition; Q27686; Potency, µM (doses to about 57.5 µM), for inactives: at the top dose activity change, negative = inhibition, actives largely listed as inhibitors; purified LmPK, Kinase-Glo ATP luminescence, 1 h; 290,000 tested, 0.37% active; note: potency is the fitted concentration of half-maximal effect; % is set by controls: 0 for no effect and ±100 for the full control effect
Target sequence (Q27686 whole entry, looked up): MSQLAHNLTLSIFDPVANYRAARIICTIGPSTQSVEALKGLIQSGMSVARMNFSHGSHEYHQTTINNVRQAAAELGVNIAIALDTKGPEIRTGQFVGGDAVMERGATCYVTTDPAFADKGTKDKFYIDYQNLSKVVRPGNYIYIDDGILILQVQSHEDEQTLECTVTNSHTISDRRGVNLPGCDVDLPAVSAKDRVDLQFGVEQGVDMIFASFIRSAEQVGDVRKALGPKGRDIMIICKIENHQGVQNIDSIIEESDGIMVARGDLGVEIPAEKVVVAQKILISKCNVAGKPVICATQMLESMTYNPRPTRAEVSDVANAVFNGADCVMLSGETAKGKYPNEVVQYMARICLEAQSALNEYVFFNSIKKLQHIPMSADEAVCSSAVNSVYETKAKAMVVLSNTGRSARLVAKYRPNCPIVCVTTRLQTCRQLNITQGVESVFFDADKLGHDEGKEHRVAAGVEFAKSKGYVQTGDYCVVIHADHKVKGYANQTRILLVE
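Kinase-Glo luminescence read after 1 h RT reaction of 0.1 nM LmPK with 0.5 mM PEP and 0.1 mM ADP. Activity scaled between uninhibited and enzyme-free controls.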
NS1 function inh: blocks influenza NS1 protein function | Potency, µM (series often up to 46.1 µM), without a hit: at the highest dose activity, positive = more growth | 270,000 tested, 0.4% active | AID 2326; calls by dose curve; note: potency is the fitted concentration of half-maximal effect; actives are rising curves; nearly all actives have a fitted effect of over 50% in size
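Recovery from NS1-induced slow growth read by OD600 in budding yeast switched to galactose assay medium (pH 6.0, -URA) at 1:100 dilution. Compound 23 nl per well; the matching strain lacking NS1 serves as control.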
Shiga inhibitor: inhibitors of Shiga toxin in Vero cells; Vero cells, Shiga toxin protein synthesis inhibition reporter; AID 2315; 290,000 tested, 9.2% active; inhibition, % at 38.7 µM; in the data active = inhibition mostly above about 28%, no sharp cut-off; inactive = mostly below about 43%; note: 0% is about no effect
CHX counter: counter-screen for Shiga toxin inhibitors: cycloheximide protein synthesis inhibition; cell reporter, cycloheximide protein synthesis inhibition counterscreen; max response, %; 300,000 tested, 12% active; AID 2314; in the data active = max response mostly above about 13%, no sharp cut-off; inactive = mostly below about 14%; note: read at 38.3 µM for the half of the compounds with a filed dose; 0% is about no effect
Tb PYK inh: inhibitors of Trypanosoma brucei pyruvate kinase. 410,000 tested, 0.12% active. Q57TT1. AID 624173. TbPYK enzyme, Kinase-Glo Plus ATP luminescence, 45 min. Potency, µM (doses to about 76.8 µM), for inactives: at the highest dose activity, negative = inhibition, hits mostly inhibitors; note: potency is the fitted concentration of half-maximal effect; % is set by controls: 0 for no effect and ±100 for the full control effect; nearly all actives have a fitted effect of over 50% in size
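Glycolytic pyruvate kinase of T. brucei was incubated with substrate, test compound and 130 uM ADP for 45 minutes at room temperature. Luminescent Kinase-Glo Plus signal was measured after 10 minutes.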
SARS PLpro yeast: blocks SARS-CoV papain-like protease in a yeast assay | 330,000 tested, 0.19% active | S. cerevisiae expressing SARS-CoV PLpro, growth rescue | Potency, µM (series often up to 32.9 µM), without a hit: top-dose activity, positive = growth rescue, usual class: activators | AID 485353; calls by dose curve; note: potency is the fitted concentration of half-maximal effect; 0% is about no effect; nearly all actives have a fitted effect of over 55% in size
* = called active by the depositor; ? = inconclusive; . = no result given; + = active, no number; [ ] = dose if it differs, or a comment. The full list was thinned out, with hits kept by preference. Unless noted, calls come from the whole dose curve; as a rule, active = well fitted curve in the direction sought with a large enough effect; inconclusive = small, poorly fitted or top-dose-only effect, or another doubt; inactive = no such curve, though single readings can be large; an effect the other way counts as inactive or inconclusive.

SMILES | LmPK inh | NS1 function inh | Shiga inhibitor | CHX counter | Tb PYK inh | SARS PLpro yeast
COc1ccc(O)c(/C=N/NC(=O)c2ccc(CSc3nc(C)cc(C)n3)cc2)c1 | -1.3% | 18.7% | 70.6* | 61.2* | -10.1% | ?
Cc1cccc(CCNC(=O)C2CCN(c3ncnc4c3nc3n4CCCCC3)CC2)c1 | . | . | . | . | 0.0% | .
Cc1ccc(NC(=O)CCC(=O)c2cccs2)cc1F | -4.8% | -1.6% | 42.3 | 26.8* | 0.7% | -7.6%
CCCN1C=CC(=C/C=C(\C#N)C(=O)OCC)C=C1 | -4.7% | 13.5% | 92.9* | 27.9* | . | 3.0%
CCN(CC)S(=O)(=O)c1ccc2oc(C(=O)N3CCCCCC3)c(C)c2c1 | -3.6% | -40.6% | -16.1 | -1.7 | -1.8% | -5.7%
Cc1ccc(C)c(Cn2c(=O)n(-c3ccc(Cl)cc3)c(=O)c3c(C)c(C)sc32)c1 | . | . | . | . | 1.0% | .
CC1(C)OC(=O)N(c2ccccc2)C12C=Cc1c(ccc3ccccc13)O2 (configuration not stated) | 0.9% | 15.0% | 2.8 | 8.3 | 0.2% | -46.7%
O=[N+]([O-])c1cc(S(=O)(=O)N2CCCCC2)ccc1NCCCN1CCOCC1 | -0.4% | . | 42.1* | 43.0 | -11.7% | -3.9%
CC1=CCC(C(=O)O)C(C(=O)Nc2ccc(-c3nc4ccc(C)cc4s3)cc2)C1 (configuration not stated) | -0.1% | -0.6% | 104.4* | 53.7* | -2.8% | 1.1%
CC1=C(C)CC(C(=O)Nc2ccc3c(c2)OCO3)C(C(=O)O)C1 (configuration not stated) | 5.0% | 0.3% | 40.7* | 28.5* | -22.9% | -0.2%
O=C(NCCN1CCOCC1)c1ccc(F)cc1 | -1.0% | 3.6% | 15.5 | 6.0 | -17.1% | 5.7%
COc1ccc(NC(=O)CCNS(=O)(=O)c2ccc3c(c2)CCCC(=O)N3)cc1 | . | . | . | . | 3.4% | .
COc1ccc(CCNC(=O)c2cccc(C(=O)NCCc3ccc(OC)cc3)n2)cc1 | . | . | . | . | -0.2% | .
COC(=O)c1cn[nH]c1NC(=S)Nc1ccc(Cl)c(Cl)c1 | -0.4% | -5.6% | 118.0* | 71.0* | -8.9% | 3.0%
O=c1c2ccccc2on1-c1ccccc1 | . | . | . | . | -3.2% | .
CCOc1ccccc1N1CCN(C(=O)c2ccc(NS(=O)(=O)c3ccc4[nH]c(=O)[nH]c4c3)cc2)CC1 | . | . | . | . | 3.2% | -5.5%
Cc1ccc(C)c(S(=O)(=O)NC(C)C(=O)Nc2ccc(-c3nc4ccccc4s3)cc2)c1 (configuration not stated) | -1.3% | -4.5% | 83.2* | 53.1* | -0.7% | -13.9%
Cc1cc(C(=O)Nc2ccccn2)cs1 | 14.1µM* | -3.3% | 48.1* | 37.4* | -16.5% | -16.5%
Cc1ccc(C(=O)OCC(=O)NC2CC2)s1 | . | . | . | . | -4.9% | 2.5%
O=C(c1cc2ccccc2oc1=O)N(Cc1ccc2c(c1)OCO2)Cc1ccco1 | -1.7% | -21.4% | 109.7* | 8.4 | -8.0% | -4.8%
CN(C(=O)c1ccoc1)c1ccccc1I | . | . | 24.7 | -3.2 | . | .
O=C(NCCOc1ccccc1)C1CCCCC1 | 0.1% | . | 72.4* | 29.1* | -0.2% | 9.8%
COc1cccc(-c2nc(-c3ccccn3)no2)c1OC | -5.7% | -4.1% | 134.4* | 37.3* | -27.6% | 0.8%
CC(C)CNC(=O)C1(C)CCCN1Cc1ccccc1OC(F)F (configuration not stated) | . | . | . | . | 4.2% | .
CCOc1ccc(/C=C/c2nc(C#N)c(NCc3ccc(OC)cc3)o2)cc1 | . | . | . | . | 5.7% | .
SMILES | LmPK inh | NS1 function inh | Shiga inhibitor | CHX counter | Tb PYK inh | SARS PLpro yeast
O=C(N/N=C/C1C(c2ccccc2)C1(Cl)Cl)c1cccc(Br)c1 (configuration not stated) | 0.1% | -34.9% | 68.3 | 23.4* | -1.1% | -19.2%
Cc1ccc(OCC(=O)N2CCc3ccccc32)cc1 | -13.7% | -17.4% | 84.0* | 76.4* | -5.7% | -24.9%
CCOc1ccc(C(=O)NC(=S)Nc2ccc(NC(=O)c3ccco3)cc2)cc1[N+](=O)[O-] | -2.8% | -1.1% | 5.3 | 15.4* | -6.6% | -8.1%
CS(=O)(=O)c1ccc(Cl)c(NC(=O)C2CCCN(C(=O)c3ccc(Cl)cc3)C2)c1 (configuration not stated) | . | . | . | . | 1.6% | 0.4%
O=C1CC(/C=C/c2ccccn2)=Nc2ccccc2N1 | 0.2% | . | 56.9* | 21.5* | -9.6% | -0.9%
CC(C)(C)SCCNC(=O)c1ccc(Cl)c([N+](=O)[O-])c1 | 6.6% | -24.6% | 97.9* | 27.1* | 20.0% | -45.5%
COc1ccc(/C=C2/SC(=S)N(CCCC(=O)Nc3ccc(O)cc3)C2=O)cc1 | 7.9% | 3.7% | 94.5* | 51.5* | -2.5% | -0.1%
CN1C/C(=C\c2ccc(N3CCOCC3)cc2)C(=O)/C(=C/c2ccc(N3CCOCC3)cc2)C1 | 3.1% | 21.2% | -1.3 | 6.2 | -2.6% | 10µM*
COc1ccc(/C=C/C(=O)Nc2cccc(C(C)=O)c2)cc1 | 0.0% | -23.2% | 67.8* | 60.1* | 0.8% | -26.1%
O=[N+]([O-])c1ccc(NC(=S)NCCc2ccc(F)cc2)cc1 | -0.2% | -39.5% | 13.0 | 3.0 | -21.3% | -86.7%
CC(C)COC(=O)/C(C#N)=C/c1c[nH]c2ccccc12 | 1.9% | -0.8% | 42.9 | 18.0* | -10.9% | 6.4%
Cc1ccc(-c2cc(C(=O)N/N=C/c3c[nH]c4ccccc34)n[nH]2)o1 | 1.6% | 9.4% | -0.6 | 16.8* | -0.7% | -5.1%
C[C@@]12C(=O)Nc3cc(Cl)ccc3C(=O)N1[C@H]1c3cc(Br)ccc3OC[C@@H]1[C@@H]2c1ccccc1 | . | . | . | . | 4.0% | 1.1%
COC(=O)c1c(C)cc(O)c(C=O)c1O | . | . | . | . | 0.2% | .
Cc1ccc(-c2nc(C#N)c(NCC3CCCO3)o2)cc1 (configuration not stated) | -13.8% | -14.5% | 81.9* | 24.6* | 2.1% | -2.1%
CC1=NN(c2ccccc2)C(=O)/C1=C/N(C)C | -10.4% | 2.7% | 2.7 | -1.5 | 12.6% | -2.0%
COC(=O)c1cc(NC(=O)c2cccs2)ccc1N1CCOCC1 | -15.0% | -1.3% | -14.8 | 1.6 | 2.0% | -0.2%
COc1ccc(C(=O)/C=C/c2ccccc2C(F)(F)F)cc1 | 1.7% | -34.3% | 28.5 | 25.9* | 1.0% | -6.0%
Brc1ccccc1/C=N/Nc1ccc2ccccc2n1 | -6.3% | -23.5% | 65.5* | 44.5* | 0.2% | -60.1%
Cc1nn2c(-c3cccc(NC(=O)CSc4nc5ccccc5o4)c3)nnc2c2ccccc12 | 0.7% | -36.1% | 17.7 | 13.8* | -16.9% | -7.3%
COC(=O)/C(=C\C(=O)c1ccccc1)Nc1cccc(C(F)(F)F)c1 | -4.7% | -8.5% | 98.0* | 44.3* | 0.0% | -8.1%
Cc1nccnc1Sc1ccccc1 | -0.4% | 3.0% | 3.0 | -2.1 | -0.5% | 2.2%
CC(=O)[C@@]1(O)CC[C@H]2[C@@H]3C=C(Cl)C4=CC(=O)CC[C@]4(C)[C@H]3CC[C@@]21C | . | . | . | . | 1.9% | .
O=C(CSc1nnc(C2CC2)n1CC1CCCO1)Nc1ccc(Cl)cc1 (configuration not stated) | 2.0% | -0.9% | 31.4* | 12.9 | 0.4% | -2.1%
NC(=O)Nc1ccccc1C(=O)N1CCC(O)(c2ccc(Cl)cc2)CC1 | 0.3% | 5.1% | -6.8 | -4.2 | 0.0% | 1.0%
COc1ccc(CNC(=O)c2cnn(-c3ccccc3)c2-n2cccc2)cc1OC | . | . | . | . | 0.4% | .
COc1ccccc1NC(=O)c1ccc(S(=O)(=O)NCc2ccco2)cc1 | -7.0% | 4.0% | 102.9* | 37.6* | 0.1% | -4.8%
CCOC(=O)c1cccc(NS(=O)(=O)c2c(C)nc3sc(C)cn3c2=O)c1 | . | . | . | . | 0.1% | .
